Screening data deposited in PubChem BioAssay by National Center for Advancing Translational Sciences (NCATS).
SARS PLpro yeast – inhibitors of SARS-CoV papain-like protease in yeast. AID 485353. S. cerevisiae expressing SARS-CoV PLpro, growth rescue. Potency, µM (titrated, usually from 32.9 µM), hits mostly activators. 330,000 compounds, 0.19% hits; calls by dose curve; note: nearly all actives have a fitted effect of over 55% in size
AmpC detergent – inhibitors of E. coli AmpC beta-lactamase with detergent; AmpC hydrolysis of nitrocefin, absorbance 480 nm, 0.01% Triton; P00811; Potency, µM (doses to about 114 µM), hits mostly inhibitors; 370,000 compounds, 0.041% hits; note: nearly all actives have a fitted effect of over 25% in size
Target sequence (P00811 whole entry, looked up): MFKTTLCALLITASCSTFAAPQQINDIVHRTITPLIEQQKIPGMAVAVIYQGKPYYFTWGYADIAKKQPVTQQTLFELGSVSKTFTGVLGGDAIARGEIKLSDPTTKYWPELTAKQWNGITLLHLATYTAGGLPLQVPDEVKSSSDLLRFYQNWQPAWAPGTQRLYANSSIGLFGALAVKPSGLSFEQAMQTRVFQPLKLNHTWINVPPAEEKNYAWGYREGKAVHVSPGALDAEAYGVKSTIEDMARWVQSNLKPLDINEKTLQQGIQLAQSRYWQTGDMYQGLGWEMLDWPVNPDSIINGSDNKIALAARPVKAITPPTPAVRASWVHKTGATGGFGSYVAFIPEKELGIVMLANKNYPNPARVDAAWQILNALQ
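20 mM phosphate pH 7.0 + 0.01% (detergent screen) or 0.0001% Triton X-100; 5.3 nM AmpC reagent; cpd preinc 15 min RT; nitrocefin (800 uM stock) to start; A480 q20 s × 4 min; Activity was normalised to no-enzyme and no-compound control wells.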
Pf growth 48h – P. falciparum growth inhibition at 48 hours (one generation); 310,000 compounds, 5.9% hits; AID 504832; P. falciparum luciferase growth in erythrocytes, 48 h; Potency, µM (series often up to 28.7 µM), usual class: inhibitors
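Cell-based growth assay: transgenic P. falciparum expressing firefly luciferase, cultured in red cells within RPMI 1640 containing 0.5% w/v Albumax, 24 mM bicarbonate and gentamycin. A drop in luciferase activity indicates inhibition.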
AmpC inh no detg – inhibitors of E. coli AmpC beta-lactamase without detergent | AID 485341 | P00811 | 330,000 compounds, 0.52% hits | AmpC nitrocefin hydrolysis, absorbance 480 nm, 0.0001% Triton | Potency, µM (doses to about 57.1 µM), usual class: inhibitors; note: nearly all actives have a fitted effect of over 20% in size
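AmpC (5.3 nM in the dispensed reagent) in 20 mM phosphate pH 7.0 with 0.01% (detergent screen) or 0.0001% Triton X-100 was preincubated with compounds for 15 min at room temperature. Nitrocefin was then added from an 800 uM solution, and hydrolysis was followed at 480 nm.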
Sm TGR block – inhibitors of Schistosoma mansoni thioredoxin glutathione reductase; Q962Y6; purified TGR, DTNB reduction, TNB absorbance 405 nm; Potency, µM (highest dose often 114 µM), actives largely listed as inhibitors; 360,000 compounds, 3% hits; AID 485364; note: nearly all actives have a fitted effect of over 60% in size
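Kinetic colorimetric format: TGR-catalysed, NADPH-driven DTNB reduction monitored via TNB absorbance. Enzyme dispensed at 20 nM; compound exposure 15 min at room temperature before reaction start.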
Pf growth 96h – P. falciparum growth inhibition at 96 hour, primary screen for plastid delayed-death inhibitors; P. falciparum luciferase reporter growth, 96 h; Potency, µM (doses to about 28.7 µM), most hits filed as inhibitors; 320,000 compounds, 6.9% hits
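Compounds incubated with erythrocytes infected by luciferase-expressing P. falciparum (2% hematocrit, 0.05% parasitemia final) for 96 hours, 37 C in 5% CO2. Growth inhibition scored as decreased luciferase luminescence.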
Numbers stand for hits; - = inactive; ? = inconclusive; . = not tested or not shown; [ ] = remark or other dose. Only some compounds are listed: those with a hit (about 12% of all), similar ones and a draw of the others. Unless noted, calls come from the whole dose curve; as a rule, active = well fitted curve in the direction sought with a large enough effect; inconclusive = small, poorly fitted or top-dose-only effect, or another doubt; inactive = no such curve, though single readings can be large; an effect the other way counts as inactive or inconclusive.

SMILES | SARS PLpro yeast | AmpC detergent | Pf growth 48h | AmpC inh no detg | Sm TGR block | Pf growth 96h
O=C(NCCS(=O)(=O)NCC1CCCO1)c1ccccc1 (stereo not given) | - | ? | - | - | - | -
Cc1ccc(S(=O)(=O)Nc2ccc(C(=O)N3CCOCC3)cc2)cc1 | - | - | - | - | - | ?
O=C(O)CCc1ccc(-c2ccccc2)o1 | - | ? | - | - | 1.41µM | -
Oc1c(/C=N/c2ncn[nH]2)ccc2ccccc12 | - | ? | - | - | 31.6µM | -
CCc1cc2c(cc3c(=O)n(CCCC(=O)NCc4cccc(Cl)c4)ncn32)s1 | . | - | . | . | - | .
O=C(Nc1ccc(O)cc1)c1ccc(C(=O)c2ccccc2)o1 | - | - | ? | - | - | .
COc1cc(SC)ccc1C(=O)NCCCn1ccnc1 | - | - | - | - | ? | -
Cc1cc(NC(=O)c2ccc(Br)c(S(=O)(=O)N3CCCC3)c2)no1 | - | - | 10µM | - | - | .
CCCc1cc(C(=O)NCc2ccco2)no1 | - | - | . | - | ? | 13.1µM
Fc1cccc(-c2cc3nc(-c4ccccc4)cc(N4CCC5(CC4)OCCO5)n3n2)c1 | - | - | 8.3µM | - | - | -
CC(=O)C1=C(c2ccccc2)NC(=S)NC1c1ccc(O)c(O)c1 (stereo not given) | - | - | -[5.75 µM] | - | - | 13µM
O=C(N/C(=C/c1cccc([N+](=O)[O-])c1)C(=O)N1CCCCCC1)c1ccco1 | - | - | - | - | - | ?
O=C(/C=C/c1ccco1)Nc1ccccc1N1CCCCC1 | - | - | ? | - | 44.7µM | -[1.15 µM]
Clc1cccc(CSC2=NCCCN2)c1 | - | - | ? | - | - | -
O=C(NC1CCC(O)CC1)c1ccc(NS(=O)(=O)c2cccc([N+](=O)[O-])c2)cc1 (stereo not given) | - | - | - | - | - | -
O=S(=O)(c1ccc(-c2csc(=Nc3ccc(OC(F)(F)Cl)cc3)n2CCCO)cc1)N1CCCC1 | . | - | . | . | - | .
OC(C#CCN1CCCC1)(c1ccccc1)c1cccnc1 (stereo not given) | - | - | ? | - | 32µM | ?
C=CCOCC(O)Cn1c(N2CCCC2)nc2c1c(=O)[nH]c(=O)n2C (stereo not given) | - | - | - | - | - | 6.6µM
Cc1ccccc1SCC(=O)Nc1cc(C(F)(F)F)ccc1N1CCOCC1 | - | ? | 2.1µM | - | - | 4.7µM
CC(=O)c1cc(-c2ccccc2)n(CCC(=O)NCc2ccc(C)cc2)c1C | . | - | . | . | - | .
CN(C)c1cc[n+](CC(=O)Nc2ccc([N+](=O)[O-])cc2Cl)cc1 | - | - | ? | - | - | -
Cc1cc(=O)oc2cc(N3C(=O)CC(Cc4ccccc4)C3=O)ccc12 (stereo not given) | - | - | - | - | - | -
O=C(OCCN1CCOCC1)c1cccs1 | - | - | - | - | - | -
Cc1nnc(NC(=O)C2CC(=O)N(c3ccc4c(c3)OCCO4)C2)s1 (stereo not given) | - | - | - | - | - | -
S=C(NCCc1ccccc1)Nc1ccc(Br)cn1 | - | - | - | -[2.29 µM] | ? | 8.3µM
SMILES | SARS PLpro yeast | AmpC detergent | Pf growth 48h | AmpC inh no detg | Sm TGR block | Pf growth 96h
N#C/C(=C/c1ccc(OCc2ccc(C(=O)O)cc2)cc1)C(=O)Nc1ccccc1 | - | - | - | - | - | -
Cc1nc2c(c(C)c1CCC(=O)NCc1ccccc1)c(=O)n(C)c(=O)n2C | . | - | . | . | - | .
CC(C)[N+](C)(C)CC#CC(O)(c1ccccc1)c1ccccc1 | - | - | - | - | - | -
COc1cccc(NC(=O)NC2CCN(CC(=O)Nc3ccccc3[N+](=O)[O-])CC2)c1 | - | - | ? | - | - | ?
Cc1ccc(/C=C2\SC(=S)N(CCCC(=O)Nc3ccccn3)C2=O)cc1 | - | ? | ? | - | - | 10.4µM
CC(C)(C)OC(=O)N1CCC(c2c(C(=O)NCC3CCN(C4CCCC4)C3)cnn2-c2ccc(F)cc2)CC1 (stereo not given) | - | - | 2.62µM | - | - | -
Cc1ccc(S(=O)(=O)c2ncccc2[N+](=O)[O-])cc1 | - | - | . | - | 0.35µM | ?
Cc1ccc2c(c1)c1c(c(=O)n(-c3ccccc3)c(=O)n1Cc1ccccc1C)n2C | . | - | . | . | - | .
CCS(=O)(=O)NC(C)C(c1cccs1)N1CCN(c2ccc(F)cc2)CC1 (stereo not given) | - | - | - | ? | - | -
COC(=O)[C@@H]1C[C@@]2(O)[C@H](O)[C@H](O)[C@H](O)C[C@H]2N1Cc1ccccc1OS(=O)(=O)c1ccc(C)cc1 | - | - | - | - | - | -
CCN(CC)S(=O)(=O)c1cccc(C(=O)OCc2cc(=O)n3nc(C)sc3n2)c1 | - | - | - | - | - | 5.22µM
CCc1ccc(S(=O)(=O)N(C(=O)Oc2ccccc2)c2ccc3oc(C)c(C(=O)OC)c3c2)cc1 | . | - | . | . | - | .
Cc1ccccc1NS(=O)(=O)c1ccc(-c2ccc(=O)[nH]n2)o1 | - | - | - | - | ? | 13µM
COc1ccccc1CNS(=O)(=O)c1c(C(=O)N2CCC(C)CC2)c(C)n(C)c1C | . | - | . | . | - | .
CCN(Cc1ccccc1)C(c1ccccn1)c1nnnn1C1CCCCC1 (stereo not given) | - | ? | 12µM | - | - | -
Fc1ccc(CSc2ccc(-c3ccc4c(c3)OCO4)nn2)cc1 | - | - | - | - | - | -
CSc1c(CC(=O)Nc2ccccc2C(F)(F)F)n(Cc2ccccc2)c2ccccc12 | - | - | ? | - | - | 9.3µM
C/C(=N\NC(=O)c1nonc1N)c1cccs1 | - | - | - | - | - | -
CCCc1cc(C(=O)Nc2ccc(C(C)=O)cc2)no1 | - | - | - | 44.7µM | - | ?
COc1cccc(Cn2c(=O)n(-c3cccc(Cl)c3)c(=O)c3c4c(sc32)CN(C(C)=O)CC4)c1 | . | - | . | . | - | .
O=C1c2cccc3cccc(c23)C(=O)N1c1ccc(O)cc1 | - | ? | - | - | - | ?
CCOc1ccc2c(c1)[N+](C)(C)C(C)(C)C=C2C | - | - | 1.2µM | - | - | -
CCn1cc(C(=O)OCC(=O)Nc2cccc(Cl)c2C)c(=O)c2ccc(C)nc21 | . | - | . | . | - | .
O=C(O)/C=C/C(=O)Nc1ccc(NC(=O)c2ccccc2)c(Cl)c1 | - | - | - | - | ? | ?
Cc1ccc(NC2=C/C(=N\S(=O)(=O)c3cccs3)c3ccccc3C2=O)c(C)c1 | - | - | 0.093µM | ? | - | 0.033µM
